MCF10A rerep = DNA re-replication induction in MCF 10a cells | MCF 10A DNA re-replication, Hoechst nuclear intensity, 48 h | Potency, µM (titrated, usually from 46.1 µM), for the others: at the top dose activity, positive = re-replication, actives largely listed as activators | 350,000 tested, 2.9% active | AID 624296; also: % of control where 0% means no effect; nearly all actives have a fitted effect of over 50% in size
Integrin act MD = activates integrin-mediated alleviation for muscular dystrophy. alpha7betagal myoblasts, beta-gal FDG fluorescence, 48 h. Potency, µM (titrated, usually from 38.3 µM), without a hit: at the top dose activation, hits mostly activators. 350,000 tested, 0.064% active. AID 624291;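 also: 100% = response of the positive control SU9516; nearly all actives have a fitted effect of over 60% in size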
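Alpha7betagal+/- myoblasts (passage 13) were plated 16-24 hr, then exposed to compounds (1:260 dilution of DMSO stock) for 48 hours at 37C. After MPER lysis, β-galactosidase reporter activity was read as FDG fluorescence (ex 480/em 540) after 30 minutes.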
AT treatment = potential ataxia-telangiectasia treatments restoring KAP-1 phosphorylation | 320,000 tested, 0.19% active | Potency, µM (top dose mostly 57.5 µM), inactives show at the top dose activation, actives largely listed as activators | F2112 A-T fibroblasts, KAP-1 phosphorylation AlphaLISA; neocarzinostatin DNA damage 30 min before lysis | AID 485349; also: % of control where 0% means no effect; nearly all actives have a fitted effect of over 45% in size
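ATM-like activity read as KAP-1 phosphorylation via AlphaLISA donor/acceptor antibody pairs after lysis and 6 hr at 25C. Cells were ATM-null patient fibroblasts (F2112, hTERT), dosed 60 min, then exposed to the DSB inducer NCS for 30 min.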
Mito fusion act = blocks mitochondrial division or promotes mitochondrial fusion. S. cerevisiae fusion-defective mutant growth rescue, CellTiterGlo 48 h. 320,000 tested, 0.23% active. Potency, µM (top dose mostly 46.1 µM), without a hit: at the top dose growth rescue (activation), usual class: activators; also: % of control where 0% means no effect; nearly all actives have a fitted effect of over 45% in size
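Temperature-sensitive fusion-defective S. cerevisiae (e.g. fzo1-1, mgm1-5) were grown with compound in YPEG medium (3% ethanol, 3% glycerol) for 48 hours at 37C. Growth rescue was measured as viability by CellTiterGlo luminescence after 10 minutes at ambient.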
SW480 rereplic = inducers of DNA re-replication in SW480 colon cancer cells. 340,000 tested, 1.8% active. Potency, µM (series often up to 46.1 µM), for inactives: at the highest dose re-replication activation, hits mostly activators. SW480 DNA re-replication, Hoechst DNA content imaging, 48 h; also: % of control where 0% means no effect; nearly all actives have a fitted effect of over 55% in size
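Readout is total intensity of Hoechst-stained nuclei, excited at 405 nm and collected at 500-530 nm. Compound treatment lasted 48 hr at 37 C in 5% CO2 before staining.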
Numbers without * were called inactive; u = inconclusive; x = not tested or not shown; ! = not confirmed by another sample; [ ] = another dose, or the depositor's remark. In the library only some 4.2% were active in any assay of this set; here they are far more common. Calls follow the shape of the dose curve; as a rule, active = well fitted activation curve with a large enough effect; inconclusive = small, poorly fitted or top-dose-only effect; inactive = no such curve, though single readings can be large or run the other way. Potency is read from the fitted curve at half-maximal effect.

SMILES	MCF10A rerep	Integrin act MD	AT treatment	Mito fusion act	SW480 rereplic
O=C(/C=C/c1cccc([N+](=O)[O-])c1)N1CCN(S(=O)(=O)c2cccs2)CC1	u	1%	4%	3%	-6%
COc1ccccc1C=NNC(=O)C(=O)NN=Cc1ccccc1OC	4%	39%	x	x	-6%
CCCC(=O)NC(c1ccc(C(C)C)cc1)c1ccc2cccnc2c1O (stereo not drawn)	u	-22%	4%	-2%	1.3µM*
CCN(Cc1ccccc1)c1ccc(/C=C(\C#N)c2ccccn2)cc1	21µM*	13%	-6%	0%	18%
CCOC(=O)c1sc2ccc(S(=O)(=O)N3CCOCC3)cc2c1N	-2%	-21%[7.66 µM]	-5%	1%	-15%
O=C(COc1cccc2ccccc12)Nc1ccc(Cl)cc1C(=O)O	13%	u	8%	0%	-13%
C=C(NCc1ccccc1)c1ccccc1O	-6%	x	x	x	-3%
COc1ccc2nc(C)cc(Nc3ccc(C)cc3)c2c1	u	-7%	-3%	-1%	0%
COc1cccc(NC(=O)COC(=O)c2c3c(nc4ccccc24)CCC(C)C3)c1 (stereo not drawn)	10µM*	-60%	2%	-4%	u
CCOC(=O)N1CCN(C(=O)c2cc(-c3ccc(OCC)cc3)nc3ccccc23)CC1	3.7µM*	1%	0%	3%	4.6µM*
C=CCn1c(COc2ccc(Cl)cc2)nnc1SCc1ccc(C#N)cc1	7%	11µM*	8%	-8%	8%
COc1ccc(S(=O)(=O)NCC2CCCN(Cc3ccccc3Cl)C2)cc1 (stereo not drawn)	23µM*	u	0%	-17%	-1%
COCCNc1oc(/C=C/c2ccccc2OC)nc1S(=O)(=O)c1ccccc1	21µM*	u	27%	31%	u
COc1ccc(C2CC(c3ccncc3)=NN2c2ccc(S(N)(=O)=O)cc2)cc1 (stereo not drawn)	2.9µM*	0%	-1%	x	18µM*
OCc1cn(Cc2ccc(O)c3ncccc23)cn1	x	x	-6%	7%	x
COc1cccc(C(=O)Nc2nc(-c3ccc4c(c3)OCO4)cs2)c1	16µM*	20%	16%	u	11%
Cc1ccc(/C=N/NC(=O)c2ccc3ccccc3c2)s1	4.6µM*	-22%	-5%	0%	4.1µM*
Cc1ccc(/C=N/NC(=O)c2nnn(-c3nonc3N)c2CNc2ccccc2)cc1	15%	-1%	1%	2%	23%
CC(C)[C@H](NC(=O)c1ccco1)C(=O)Nc1ccc(N2CCCCCC2)cc1	x	3%	x	x	x
N#Cc1ccc(C(=O)N2CCC3CC2c2cc(-c4ccc(F)cc4)ccc23)cc1 (stereo not drawn)	-16%	27%	x	x	-2%
COc1cc2c3nnc(-c4ccccc4)c-3cn(Cc3ccccc3F)c2cc1OC	23µM*	-31%	4%	-2%	23µM*
COc1ccccc1-c1cc(SC)c(C#N)c(=O)o1	7.3µM*	-21%	-3%	-1%	18µM*
Cc1ccc(C(=O)Oc2cccc(NC(=O)c3ccccc3)c2)cc1C	4%	13%	1%	10µM*	15%
CCC(=O)NC(c1cc(Cl)c2cccnc2c1O)C(C)C (stereo not drawn)	-8%	x	6%	8%	0.23µM*
O=C1c2cccc3c(N4CCCCC4)ccc(c23)C(=O)N1c1ccccc1O	5.8µM*	-44%	5%	-25%	18µM*
SMILES	MCF10A rerep	Integrin act MD	AT treatment	Mito fusion act	SW480 rereplic
CCCc1c(-c2ccc(O)cc2)nn(-c2ccc(O)cc2)c1-c1ccc(O)cc1	u	x	-11%	16µM*!	-10%
Cc1ccc(Cl)c(OCC(=O)Nc2ccccc2N2CCCCC2)c1	u	11%	15%	-8%	3.7µM*
CCOC(=O)c1cnc2c(Cl)cc(Cl)cc2c1NCCCN1CCOCC1	18%	-14%	14%	2%	21%
CCOc1cc(CNCCc2ccc(S(N)(=O)=O)cc2)ccc1OCc1ccccc1	21µM*	-36%[7.66 µM]	0%	1%	u
O=C(CNC(=O)c1ccco1)N=Nc1c(O)n(CCc2ccccc2)c2ccccc12	u	-34%	-8%	7%	1.8µM*
CC(C)C(=O)NC(=S)Nc1ccc(S(=O)(=O)N(C)Cc2ccccc2)cc1	u	-43%	x	-5%	u
CC(=O)NC1=C(NC2CCS(=O)(=O)C2)C(=O)c2ccccc2C1=O (stereo not drawn)	u	0%	20%	-1%	18µM*
Brc1ccc(C2=Nn3c(nnc3-c3n[nH]c4c3CCC4)SC2)cc1	u	29%	0%	16µM*	u
O=C(COC(=O)c1cc[n+]([O-])cc1)Nc1ccc([N+](=O)[O-])cc1C(F)(F)F	-2%	13%	9%	7%	0%
C#CCNC(=O)C1=C[C@@H](C)C[C@@H](OCc2ccc(CO)cc2)O1	13%	0%	-9%	-5%	-10%
O=C(O)c1cn(Cc2ccccc2)c2ccc(Cl)cc2c1=O	6%	14%	12%	5%	1%
Cc1ccccc1CN1C(=O)c2ccccc2Sc2ccc(C(=O)NCCN3CCOCC3)cc21	7%	30%	5%	-2%	u
O=C(O)/C=C/c1cn(Cc2ccccc2)nc1-c1ccc(Cl)cc1	-1%	5%	1%	4%	-1%
CCOC(=O)c1cc2c(OC)c(OC)ccc2c2[nH]cc(C#N)c(=O)c12	x	5%	x	x	x
COc1ccc(CCNC(=O)/C=C/c2ccc3ccccc3n2)cc1OC	16µM*	-45%	5%	-20%	21µM*
Cc1ccccc1OCC(=O)Nc1ccc2c(c1)OCCO2	0%	u	-9%	-4%	1%
CCn1nc(C)c(Br)c1C(=O)Sc1ccccc1Cl	18µM*	-33%	-6%	2%	23%
CCCn1c(=O)c(C(=O)Nc2ccccc2C(=O)OCC)c(O)c2ccccc21	11µM*	20%	-1%	-4%	u
COc1cccc(C(=O)C2=NN(C(C)=O)CC2c2ccco2)c1 (stereo not drawn)	-9%	0%	-2%	3%	-2%
Cc1ccc(NC(=O)Cc2ccc(Cl)cc2)cc1S(=O)(=O)N1CCCCCC1	12%	-65%	6%	29%	-30%

Bioassay records as filed in PubChem BioAssay.
